Experiment [1] concerns the target Retinoic acid receptor RXR-alpha (Homo sapiens) (UniProt P19793). In words: ATG_RXRa_TRANS: Attagene TRANS-FACTORIAL HepG2 Assay for human Retinoid X Receptor alpha (RXRa) (AID 2283012; active = hit-call score of the fitted dose curve at least 0.9, where 1 is the maximum). The method in brief: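 Chimeric NR-GAL4 trans-activation in HepG2, 24 h treatment; reporter transcripts quantified by fluorescence on capillary electrophoresis, analysed for upward change from DMSO.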

In experiment [2] the target is human Retinoid X Receptor beta (RXRb), RXRB (gene 6257) (UniProt P28702). The experiment in a line: ATG_RXRb_TRANS: Attagene TRANS-FACTORIAL HepG2 Assay for human Retinoid X Receptor beta (RXRb) (AID 2283013; active = hit-call score of the fitted dose curve at least 0.9, where 1 is the maximum). In short, it runs like this: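 After a 24 h incubation with test chemical, transfected HepG2 cells carrying NR-Gal4 fusions and GAL4-UAS reporter transcription units yield RNA whose reporter cDNA is FAM-labelled, HpaI-cut and sized by capillary electrophoresis; increases over DMSO are scored.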

Read-out in experiment [3]: E-selectin (Homo sapiens) (UniProt P16581)
The experiment in a line: BSK_3C_Eselectin: BioMAP Diversity Plus: 3C Assay for Eselectin Biomarker Activity (AID 2283015).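 As to outcome: cell surface E-selectin protein quantified by ELISA 24 h after dosing.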 Conditions: primary human endothelial cells (HUVEC); actives raise or lower the signal. In short, it runs like this: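 Human vascular endothelium from umbilical vein is exposed to test chemicals for 24 h. E-selectin levels are read by ELISA and compared with DMSO controls.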

Read-out in experiment [4]: Interleukin-1 alpha (IL1a), IL1A (gene 3552)
The experiment in a line: BSK_BE3C_IL1a: BioMAP Diversity Plus: BE3C Assay for Interleukin-1 alpha (IL1a) Biomarker Activity (AID 2283016). Conditions: primary human bronchial epithelial cells; actives raise or lower the signal. The method in brief: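 Measured in human lung primary bronchial epithelial cells: IL-1a by ELISA at 24 h after dosing, with bidirectional fitting against DMSO.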

Read-out in experiment [5]: Monocyte Chemoattractant Protein-1 (MCP1), CCL2 (gene 6347)
In words: BSK_3C_MCP1: BioMAP Diversity Plus: 3C Assay for Monocyte Chemoattractant Protein-1 (MCP1) Biomarker Activity (AID 2283017). Conditions: primary human endothelial cells (HUVEC); actives raise or lower the signal. The method in brief:
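Endothelial cells from human umbilical vein are dosed with chemical, cultured 24 h, then assayed for MCP-1 by ELISA; both increases and decreases are modelled against DMSO controls.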

Read-out in experiment [6]: Monocyte Chemoattractant Protein-1 (MCP1), CCL2 (gene 6347)
In words: BSK_4H_MCP1: BioMAP Diversity Plus: 4H Assay for Monocyte Chemoattractant Protein-1 (MCP1) Biomarker Activity (AID 2283018). Conditions: primary human endothelial cells (HUVEC); actives raise or lower the signal. The method in brief:
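Primary human umbilical vein endothelium is exposed to chemical for 24 h before MCP-1 is assayed by ELISA. Concentration-response fitted bidirectionally relative to DMSO.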

Read-out in experiment [7]: Interleukin-8 (IL8), CXCL8 (gene 3576)
In words: BSK_3C_IL8: BioMAP Diversity Plus: 3C Assay for Interleukin-8 (IL8) Biomarker Activity (AID 2283020). Conditions: primary human endothelial cells (HUVEC); actives raise or lower the signal. In short, it runs like this: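 Using DMSO-treated wells as the baseline, bidirectional curve fitting was applied to ELISA-measured IL-8 from human umbilical vein endothelial cultures sampled 24 h after compound addition.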

Read-out in experiment [8]: Monokine induced gamma interferon (MIG), CXCL9 (gene 4283)
In words: BSK_3C_MIG: BioMAP Diversity Plus: 3C Assay for Monokine induced gamma interferon (MIG) Biomarker Activity (AID 2283021).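 As to AC50: MIG protein level measured by immunoassay in the treated endothelial cultures.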 Conditions: primary human endothelial cells (HUVEC); actives raise or lower the signal. In short, it runs like this:
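ELISA-measured MIG in dosed HUVEC 3C cultures at 24 h, analysed by bidirectional fitting with DMSO defining baseline activity.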

Experiment [9] has as its target human Vitamin D Receptor (VDR), VDR (gene 7421) (UniProt P11473). The experiment in a line: ATG_VDR_TRANS: Attagene TRANS-FACTORIAL HepG2 Assay for human Vitamin D Receptor (VDR) (AID 2283022; active = hit-call score of the fitted dose curve at least 0.9, where 1 is the maximum). In short, it runs like this:
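Fluorescence of labelled reporter cDNA fragments, resolved by capillary electrophoresis, gives mRNA induction after 24 h treatment of HepG2 cells carrying transfected Gal4-fusion reporter units. Activity is fitted in the positive direction with DMSO as baseline.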

Experiment [10] can be described thus: BSK_3C_SRB: Viability Assessment in the BioMAP Diversity Plus: 3C Assay (AID 2283023).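 Also: fitted both ways against DMSO so a hit may be signal rise or drop.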 Conditions: primary human endothelial cells (HUVEC). The method in brief: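 Cells were dosed with chemical, cultured 24 h, fixed with 10% TCA, stained with 0.1% SRB and read at 560 nm. Human umbilical vein endothelium was used; DMSO served as negative control and baseline.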

Read-out in experiment [11]: Matrix Metallopeptidase 1 (MMP1), MMP1 (gene 4312)
The experiment in a line: BSK_BE3C_MMP1: BioMAP Diversity Plus: BE3C Assay for Matrix Metallopeptidase 1 (MMP1) Biomarker Activity (AID 2283024). The conditions noted are these: primary human bronchial epithelial cells; actives raise or lower the signal. The method in brief:
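In this multiplexed primary-cell system, human bronchial epithelium received chemicals for 24 h before an ELISA for MMP1. Values reflect bidirectional fits normalised to the DMSO baseline.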

Experiment [12] in a line: BSK_3C_Vis: BioMAP Diversity Plus: 3C Assay for Morphology Visualization (AID 2283025).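 Also: fitted both ways so gain or loss versus DMSO counts.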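 As to AC50: light microscopy image of cell morphology used as background control.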 Conditions: primary human endothelial cells (HUVEC). The method in brief: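 Light-microscopy morphology readout, 24 h exposure, human primary umbilical vein endothelium; analysed relative to DMSO with bidirectional fitting.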
Read-out in experiment [13]: Pselectin, SELP (gene 6403)
In words: BSK_4H_Pselectin: BioMAP Diversity Plus: 4H Assay for Pselectin Biomarker Activity (AID 2283026). The conditions noted are these: primary human endothelial cells (HUVEC); actives raise or lower the signal. The method in brief: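 Bidirectional fits against DMSO gave the endpoint. Cells: primary human umbilical vein endothelium, chemical-treated for 24 h before ELISA detection of P-selectin.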

Experiment [14] in a line: BSK_4H_SRB: Viability Assessment in the BioMAP Diversity Plus: 4H Assay (AID 2283027).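 Also: cells exposed to compound for 24 h before staining.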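 As to AC50: curves fitted both ways versus DMSO so AC50 may be loss or gain.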 Conditions: primary human endothelial cells (HUVEC). In short, it runs like this:
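Cytotoxicity read-out in primary human endothelial cells: after 24 h compound exposure, cells were TCA-fixed (10%), stained with 0.1% SRB and absorbance taken at 560 nm. Values fitted in both directions relative to DMSO.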

Read-out in experiment [15]: Thrombomodulin, THBD (gene 7056)
The experiment in a line: BSK_3C_Thrombomodulin: BioMAP Diversity Plus: 3C Assay for Thrombomodulin Biomarker Activity (AID 2283029). Conditions: primary human endothelial cells (HUVEC); actives raise or lower the signal. In short, it runs like this:
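In a multiplexed primary-cell system, human umbilical vein endothelium received chemical and was assayed 24 h later for thrombomodulin by ELISA. Parallel cultures were SRB-stained (0.1% SRB after 10% TCA fixation, read at 560 nm) to flag cytotoxicity.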

Read-out in experiment [16]: Urokinase-type plasminogen activator receptor (uPAR), PLAUR (gene 5329)
In words: BSK_4H_uPAR: BioMAP Diversity Plus: 4H Assay for Urokinase-type plasminogen activator receptor (uPAR) Biomarker Activity (AID 2283030). Conditions: primary human endothelial cells (HUVEC); actives raise or lower the signal. The method in brief: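 Chemicals are dosed onto human vascular endothelial primary cells (umbilical vein). After 24 h, uPAR is read by ELISA. Gain or loss of signal is fitted relative to DMSO.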

Read-out in experiment [17]: Vascular endothelial growth factor receptor 2 (Homo sapiens) (UniProt P35968)
In words: BSK_4H_VEGFRII: BioMAP Diversity Plus: 4H Assay for Vascular endothelial growth factor receptor 2 (VEGFR2) Biomarker Activity (AID 2283031).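 As to AC50: cell-surface VEGFR2 protein level quantified by ELISA.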 The conditions noted are these: primary human endothelial cells (HUVEC); actives raise or lower the signal. In short, it runs like this: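 VEGFRII levels on human vascular endothelial primary cells were determined by ELISA at 24 hours post-dosing, with gain- or loss-of-signal fitted against DMSO controls.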

Read-out in experiment [18]: Human Leukocyte Antigen - DR isotype (HLADR), HLA-DRA (gene 3122)
In words: BSK_3C_HLADR: BioMAP Diversity Plus: 3C Assay for Human Leukocyte Antigen - DR isotype (HLADR) Biomarker Activity (AID 2283019).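 As to outcome: ELISA of cell-surface HLA-DR on HUVEC 24 h after dosing.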 The conditions noted are these: primary human endothelial cells (HUVEC); actives raise or lower the signal. The method in brief: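 Endothelial cells from human umbilical vein are treated with test chemical; after 24 h, HLA-DR levels are measured by ELISA. Data are fitted in both directions using DMSO as the baseline.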

Experiment [19] can be described thus: BSK_BE3C_SRB: Viability Assessment in the BioMAP Diversity Plus: BE3C Assay (AID 2283028). The conditions noted are these: primary human bronchial epithelial cells. In short, it runs like this: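 Overt cytotoxicity was assessed as total protein in confluent human primary bronchial epithelial cultures 24 h after chemical addition, using 0.1% sulforhodamine B staining read at 560 nm.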

Experiment [20] deals with human Thyroid Receptor alpha (THRa1), THRA (gene 7067) (UniProt P10827). In words: ATG_THRa1_TRANS: Attagene TRANS-FACTORIAL HepG2 Assay for human Thyroid Receptor alpha (THRa1) (AID 2283014; active = hit-call score of the fitted dose curve at least 0.9, where 1 is the maximum). The method in brief: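 First, HepG2 cells receive multiple GAL4-UAS reporter units and the chimeric receptor. They are then dosed for 24 h, after which RNA is reverse-transcribed, amplified, labelled, HpaI-cut and sized by capillary electrophoresis; gain relative to DMSO is scored.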

This is an account of results in PubChem BioAssay (EPA / NIEHS).

A word on the AC50: it is the concentration giving half of the maximal activity seen.

Inconclusive results are not listed. Active and inactive are the calls of the source. The calls were made as follows, unless noted: active = hit-call score of the fitted dose curve at least 0.9, where 1 is the maximum; inactive = score below 0.9.

E-selectin (Homo sapiens), sequence (P16581 whole entry, looked up): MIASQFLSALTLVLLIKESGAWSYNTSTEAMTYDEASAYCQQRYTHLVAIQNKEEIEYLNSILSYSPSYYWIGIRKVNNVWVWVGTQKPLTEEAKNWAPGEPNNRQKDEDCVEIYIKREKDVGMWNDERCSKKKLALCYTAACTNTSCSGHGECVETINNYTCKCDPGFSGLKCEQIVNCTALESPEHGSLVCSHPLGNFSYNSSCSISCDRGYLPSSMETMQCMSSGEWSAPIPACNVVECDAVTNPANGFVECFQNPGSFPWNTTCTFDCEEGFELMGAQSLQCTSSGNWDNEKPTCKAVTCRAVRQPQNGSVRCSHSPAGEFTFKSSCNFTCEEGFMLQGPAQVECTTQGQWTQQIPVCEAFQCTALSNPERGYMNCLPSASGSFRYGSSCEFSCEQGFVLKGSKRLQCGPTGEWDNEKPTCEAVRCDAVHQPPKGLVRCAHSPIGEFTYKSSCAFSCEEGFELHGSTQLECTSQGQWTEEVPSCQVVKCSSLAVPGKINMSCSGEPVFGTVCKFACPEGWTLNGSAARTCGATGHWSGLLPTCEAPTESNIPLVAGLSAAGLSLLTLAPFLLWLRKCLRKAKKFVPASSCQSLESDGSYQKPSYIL
human Vitamin D Receptor (VDR), VDR (gene 7421), sequence (P11473 whole entry, looked up, the tested form may be a part): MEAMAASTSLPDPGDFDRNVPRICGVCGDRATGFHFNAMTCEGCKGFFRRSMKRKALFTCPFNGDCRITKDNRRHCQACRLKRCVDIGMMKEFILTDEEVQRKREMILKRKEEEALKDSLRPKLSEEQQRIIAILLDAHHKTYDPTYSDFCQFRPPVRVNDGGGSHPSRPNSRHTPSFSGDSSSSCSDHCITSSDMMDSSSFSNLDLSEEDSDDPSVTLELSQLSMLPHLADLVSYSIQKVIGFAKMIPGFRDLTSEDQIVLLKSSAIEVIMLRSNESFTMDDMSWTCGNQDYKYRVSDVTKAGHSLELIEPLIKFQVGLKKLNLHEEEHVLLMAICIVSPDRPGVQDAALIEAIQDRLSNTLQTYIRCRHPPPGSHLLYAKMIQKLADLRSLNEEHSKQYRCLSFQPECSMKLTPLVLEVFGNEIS
human Thyroid Receptor alpha (THRa1), THRA (gene 7067), sequence (P10827 whole entry, looked up, the tested form may be a part): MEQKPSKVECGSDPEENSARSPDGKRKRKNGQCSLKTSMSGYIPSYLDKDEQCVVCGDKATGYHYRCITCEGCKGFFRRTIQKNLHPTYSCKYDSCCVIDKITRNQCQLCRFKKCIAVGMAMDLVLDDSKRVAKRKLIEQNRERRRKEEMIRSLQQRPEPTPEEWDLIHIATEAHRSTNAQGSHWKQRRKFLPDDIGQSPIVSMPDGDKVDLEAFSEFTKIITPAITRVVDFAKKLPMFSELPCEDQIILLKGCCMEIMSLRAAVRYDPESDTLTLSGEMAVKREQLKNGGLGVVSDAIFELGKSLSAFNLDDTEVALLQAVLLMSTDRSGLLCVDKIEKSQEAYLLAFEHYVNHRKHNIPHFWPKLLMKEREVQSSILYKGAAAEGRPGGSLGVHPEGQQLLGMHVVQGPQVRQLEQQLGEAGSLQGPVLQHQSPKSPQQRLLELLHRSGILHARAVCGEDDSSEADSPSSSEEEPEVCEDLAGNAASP
Retinoic acid receptor RXR-alpha (Homo sapiens), sequence (P19793 whole entry, looked up, the tested form may be a part): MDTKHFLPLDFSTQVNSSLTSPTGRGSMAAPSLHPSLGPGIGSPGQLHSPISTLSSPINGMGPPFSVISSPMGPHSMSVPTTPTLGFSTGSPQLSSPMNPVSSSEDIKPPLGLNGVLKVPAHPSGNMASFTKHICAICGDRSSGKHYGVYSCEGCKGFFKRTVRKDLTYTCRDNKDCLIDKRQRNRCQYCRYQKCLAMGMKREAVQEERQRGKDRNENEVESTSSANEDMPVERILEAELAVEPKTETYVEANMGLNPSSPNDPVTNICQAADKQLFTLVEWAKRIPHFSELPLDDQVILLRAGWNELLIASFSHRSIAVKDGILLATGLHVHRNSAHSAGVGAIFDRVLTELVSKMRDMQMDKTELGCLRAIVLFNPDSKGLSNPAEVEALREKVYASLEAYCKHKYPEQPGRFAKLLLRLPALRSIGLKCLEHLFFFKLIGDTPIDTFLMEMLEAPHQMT
human Retinoid X Receptor beta (RXRb), RXRB (gene 6257), sequence (P28702 whole entry, looked up, the tested form may be a part): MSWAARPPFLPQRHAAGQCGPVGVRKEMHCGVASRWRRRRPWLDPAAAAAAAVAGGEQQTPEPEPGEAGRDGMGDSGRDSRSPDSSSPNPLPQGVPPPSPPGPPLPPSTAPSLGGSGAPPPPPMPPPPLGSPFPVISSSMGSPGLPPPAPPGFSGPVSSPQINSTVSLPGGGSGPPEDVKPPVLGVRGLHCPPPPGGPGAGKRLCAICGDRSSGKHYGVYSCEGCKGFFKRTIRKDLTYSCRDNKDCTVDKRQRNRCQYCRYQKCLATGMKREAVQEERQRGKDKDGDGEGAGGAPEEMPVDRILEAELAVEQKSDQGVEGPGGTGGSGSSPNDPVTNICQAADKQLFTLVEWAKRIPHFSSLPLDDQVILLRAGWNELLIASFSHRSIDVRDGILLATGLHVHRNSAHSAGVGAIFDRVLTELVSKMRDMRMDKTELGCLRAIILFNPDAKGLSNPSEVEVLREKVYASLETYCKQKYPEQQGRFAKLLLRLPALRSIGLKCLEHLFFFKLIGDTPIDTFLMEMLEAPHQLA

Regarding `CCCCCCCCCCCCCO`, the result in experiment [1], in [4], in experiment [9] and in experiment [15] was inactive. Moreover, the AC50 in [2] was 58.9 µM (active); in experiment [3], 37.8 µM (active); in [5] it was 39 µM (active); in experiment [6], 37.6 µM (active); in experiment [7], 37 µM (active); in experiment [8], 37.4 µM (active). In addition, the AC50 in [10] was 32.1 µM (active); in experiment [11], 20.6 µM (active); in experiment [12] it was 38.6 µM (active); in [13], 35.1 µM (active); in [14], 31.8 µM (active); in experiment [16] it was 38.9 µM (active). In addition, in experiment [17], the AC50 was 30.6 µM (active).
With `CCCCCCCCCCCCCCCCCC(=O)O`, the result in experiment [3], in experiment [4], in [5], in experiment [6], in experiment [18] and in [7] was inactive. In addition, the outcome in experiment [8], in experiment [11], in experiment [13], in experiment [14], in [19] and in experiment [15] was inactive. The result in experiment [17] was inactive. Moreover, the AC50 in experiment [10] is 20 µM (active); in experiment [12], 39 µM (active).
For the compound `CCCCCCCCCCO`, the outcome in experiment [3], in [4], in [5], in experiment [6], in experiment [7] and in experiment [8] was inactive. Also, the result in experiment [9], in experiment [10], in experiment [11], in experiment [12], in experiment [13] and in experiment [14] was inactive. The result in experiment [19], in experiment [15], in experiment [16] and in experiment [17] was inactive.
Regarding `Cc1nc(-c2ccc3c(c2)CCN(CCC2CCC(NC(=O)/C=C/c4ccc(F)cc4)CC2)CC3)no1` (configuration not stated), the result in [3], in experiment [4], in [5], in experiment [6], in [8] and in experiment [11] was inactive. Also, the result in [16] and in experiment [17] was inactive. Besides, the AC50 in experiment [18] was 5.83 µM (active); in experiment [7], 7.5 µM (active); in experiment [10], 6.26 µM (active); in [12], 6.4 µM (active); in [13], 5.65 µM (active); in experiment [14], 6.89 µM (active). Besides, in [15], the AC50 was 9.3 µM (active).
In the case of `O=C(O)Cc1ccccc1Nc1c(Cl)cccc1Cl`, the result in experiment [3], in [4], in experiment [5], in experiment [6], in experiment [7] and in experiment [8] was inactive. Also, the compound was classed as inactive in [9], in experiment [10], in experiment [11], in [12], in experiment [13] and in experiment [14]. For the same compound, the result in experiment [19], in experiment [15], in [16] and in experiment [17] was inactive.
For the compound `O=[N+]([O-])C(CO)(CO)CO`, the compound was called inactive in experiment [20], in [3], in experiment [4], in experiment [5], in [6] and in [18]. In addition, the outcome in [7], in [8], in [9], in [10], in experiment [11] and in experiment [12] was inactive. In addition, the result in experiment [13], in experiment [14], in [15], in [16] and in experiment [17] was inactive.
For `c1cc(-c2ccncc2)ccn1`, the outcome in experiment [3], in [4], in [5], in [6], in experiment [18] and in experiment [7] was inactive. For the same compound, the outcome in experiment [8], in experiment [9], in [10], in experiment [11], in experiment [13] and in experiment [14] was inactive. Also, the outcome in [15], in [16] and in experiment [17] was inactive. In experiment [12], the AC50 was 39 µM (active).
For the compound `Cc1cccc(Nc2cc(Cl)nc(SCC(=O)O)n2)c1C`, the outcome in experiment [3], in [4], in experiment [5], in experiment [6], in experiment [7] and in experiment [8] was inactive. Moreover, the outcome in experiment [10], in experiment [11], in experiment [12], in experiment [13], in experiment [14] and in experiment [19] was inactive. For the same compound, the outcome in experiment [15], in [16] and in experiment [17] was inactive.
